Source: ChEMBL document CHEMBL1961873, “Compounds: GSK PKIS; Assays: Nanosyn kinase panel” (2012)

What was measured:
[1] = biological target: Platelet-derived growth factor receptor beta (Homo sapiens) (UniProt P09619); details: at 1 µM;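 note: each value is a mean percent inhibition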
[2] = biological target: Tyrosine-protein kinase FRK (Homo sapiens) (UniProt P42685); details: at 0.1 µM
[3] = biological target: Tyrosine-protein kinase FRK (Homo sapiens) (UniProt P42685); details: at 1 µM
[4] = biological target: Protein-tyrosine kinase 2-beta (Homo sapiens) (UniProt Q14289); details: at 0.1 µM
[5] = biological target: Protein-tyrosine kinase 2-beta (Homo sapiens) (UniProt Q14289); details: at 1 µM
[6] = biological target: Proto-oncogene tyrosine-protein kinase receptor Ret (Homo sapiens) (UniProt P07949); details: at 0.1 µM
[7] = biological target: Proto-oncogene tyrosine-protein kinase receptor Ret (Homo sapiens) (UniProt P07949); details: at 1 µM
[8] = tested on: Proto-oncogene tyrosine-protein kinase receptor Ret (Homo sapiens), P07949 [V804L]; details: at 0.1 µM
[9] = tested on: Proto-oncogene tyrosine-protein kinase receptor Ret (Homo sapiens), P07949 [V804L]; details: at 1 µM
[10] = tested on: Proto-oncogene tyrosine-protein kinase receptor Ret (Homo sapiens), P07949 [Y791F]; details: at 0.1 µM
[11] = tested on: Proto-oncogene tyrosine-protein kinase receptor Ret (Homo sapiens), P07949 [Y791F]; details: at 1 µM
[12] = biological target: Macrophage-stimulating protein receptor (Homo sapiens) (UniProt Q04912); details: at 0.1 µM
[13] = biological target: Macrophage-stimulating protein receptor (Homo sapiens) (UniProt Q04912); details: at 1 µM
[14] = biological target: Proto-oncogene tyrosine-protein kinase ROS (Homo sapiens) (UniProt P08922); details: at 0.1 µM
[15] = biological target: Proto-oncogene tyrosine-protein kinase ROS (Homo sapiens) (UniProt P08922); details: at 1 µM
[16] = biological target: Proto-oncogene tyrosine-protein kinase Src (Homo sapiens) (UniProt P12931); details: at 0.1 µM
[17] = biological target: Proto-oncogene tyrosine-protein kinase Src (Homo sapiens) (UniProt P12931); details: at 1 µM
[18] = biological target: Tyrosine-protein kinase Srms (Homo sapiens) (UniProt Q9H3Y6); details: at 0.1 µM
[19] = biological target: Tyrosine-protein kinase Srms (Homo sapiens) (UniProt Q9H3Y6); details: at 1 µM
[20] = biological target: Tyrosine-protein kinase SYK (Homo sapiens) (UniProt P43405); details: at 0.1 µM;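 note: reported percentages are mean inhibition values for SYK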

Sequence of Tyrosine-protein kinase FRK (Homo sapiens) (P42685 whole entry): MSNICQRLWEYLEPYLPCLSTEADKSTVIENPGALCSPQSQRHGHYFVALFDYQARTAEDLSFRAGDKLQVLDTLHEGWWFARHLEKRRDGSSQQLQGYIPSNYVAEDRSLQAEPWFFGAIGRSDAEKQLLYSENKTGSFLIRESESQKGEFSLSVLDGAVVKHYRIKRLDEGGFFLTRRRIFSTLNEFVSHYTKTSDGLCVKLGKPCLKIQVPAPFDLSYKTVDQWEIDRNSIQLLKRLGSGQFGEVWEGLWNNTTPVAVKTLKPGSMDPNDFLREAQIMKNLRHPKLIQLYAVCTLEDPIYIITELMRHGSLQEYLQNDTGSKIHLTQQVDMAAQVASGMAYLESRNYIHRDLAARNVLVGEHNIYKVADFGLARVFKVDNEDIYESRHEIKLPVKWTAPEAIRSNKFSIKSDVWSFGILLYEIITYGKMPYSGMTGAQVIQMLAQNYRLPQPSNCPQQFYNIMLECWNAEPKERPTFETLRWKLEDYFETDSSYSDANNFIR
Sequence of Protein-tyrosine kinase 2-beta (Homo sapiens) (Q14289 whole entry, looked up): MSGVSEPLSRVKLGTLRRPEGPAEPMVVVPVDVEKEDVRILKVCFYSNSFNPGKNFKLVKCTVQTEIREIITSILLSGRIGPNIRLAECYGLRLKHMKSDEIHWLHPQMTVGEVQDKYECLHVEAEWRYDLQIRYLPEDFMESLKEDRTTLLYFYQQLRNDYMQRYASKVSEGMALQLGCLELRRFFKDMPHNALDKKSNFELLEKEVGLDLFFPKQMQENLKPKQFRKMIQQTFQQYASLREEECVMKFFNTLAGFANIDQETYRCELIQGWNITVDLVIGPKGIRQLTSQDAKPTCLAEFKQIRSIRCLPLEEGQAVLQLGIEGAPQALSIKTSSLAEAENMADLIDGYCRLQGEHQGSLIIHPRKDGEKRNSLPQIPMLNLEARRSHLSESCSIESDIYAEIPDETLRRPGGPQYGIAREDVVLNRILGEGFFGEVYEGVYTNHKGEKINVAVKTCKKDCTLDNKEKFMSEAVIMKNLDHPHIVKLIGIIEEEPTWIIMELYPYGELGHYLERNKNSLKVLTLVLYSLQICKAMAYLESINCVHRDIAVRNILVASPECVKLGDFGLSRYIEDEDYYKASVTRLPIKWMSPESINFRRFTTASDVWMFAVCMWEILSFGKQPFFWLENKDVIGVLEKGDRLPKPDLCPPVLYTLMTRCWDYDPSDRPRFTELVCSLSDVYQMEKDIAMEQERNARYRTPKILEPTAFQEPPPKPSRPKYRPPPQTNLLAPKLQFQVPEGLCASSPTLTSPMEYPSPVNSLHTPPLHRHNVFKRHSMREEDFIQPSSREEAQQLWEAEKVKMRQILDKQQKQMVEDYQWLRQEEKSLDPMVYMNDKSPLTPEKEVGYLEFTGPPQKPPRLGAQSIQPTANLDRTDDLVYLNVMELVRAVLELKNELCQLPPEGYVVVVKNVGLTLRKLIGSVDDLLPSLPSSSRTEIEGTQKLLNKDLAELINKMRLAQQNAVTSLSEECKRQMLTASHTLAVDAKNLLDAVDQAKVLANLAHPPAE
Sequence of Proto-oncogene tyrosine-protein kinase receptor Ret (Homo sapiens), P07949 [Y791F] (P07949 whole entry Y791F): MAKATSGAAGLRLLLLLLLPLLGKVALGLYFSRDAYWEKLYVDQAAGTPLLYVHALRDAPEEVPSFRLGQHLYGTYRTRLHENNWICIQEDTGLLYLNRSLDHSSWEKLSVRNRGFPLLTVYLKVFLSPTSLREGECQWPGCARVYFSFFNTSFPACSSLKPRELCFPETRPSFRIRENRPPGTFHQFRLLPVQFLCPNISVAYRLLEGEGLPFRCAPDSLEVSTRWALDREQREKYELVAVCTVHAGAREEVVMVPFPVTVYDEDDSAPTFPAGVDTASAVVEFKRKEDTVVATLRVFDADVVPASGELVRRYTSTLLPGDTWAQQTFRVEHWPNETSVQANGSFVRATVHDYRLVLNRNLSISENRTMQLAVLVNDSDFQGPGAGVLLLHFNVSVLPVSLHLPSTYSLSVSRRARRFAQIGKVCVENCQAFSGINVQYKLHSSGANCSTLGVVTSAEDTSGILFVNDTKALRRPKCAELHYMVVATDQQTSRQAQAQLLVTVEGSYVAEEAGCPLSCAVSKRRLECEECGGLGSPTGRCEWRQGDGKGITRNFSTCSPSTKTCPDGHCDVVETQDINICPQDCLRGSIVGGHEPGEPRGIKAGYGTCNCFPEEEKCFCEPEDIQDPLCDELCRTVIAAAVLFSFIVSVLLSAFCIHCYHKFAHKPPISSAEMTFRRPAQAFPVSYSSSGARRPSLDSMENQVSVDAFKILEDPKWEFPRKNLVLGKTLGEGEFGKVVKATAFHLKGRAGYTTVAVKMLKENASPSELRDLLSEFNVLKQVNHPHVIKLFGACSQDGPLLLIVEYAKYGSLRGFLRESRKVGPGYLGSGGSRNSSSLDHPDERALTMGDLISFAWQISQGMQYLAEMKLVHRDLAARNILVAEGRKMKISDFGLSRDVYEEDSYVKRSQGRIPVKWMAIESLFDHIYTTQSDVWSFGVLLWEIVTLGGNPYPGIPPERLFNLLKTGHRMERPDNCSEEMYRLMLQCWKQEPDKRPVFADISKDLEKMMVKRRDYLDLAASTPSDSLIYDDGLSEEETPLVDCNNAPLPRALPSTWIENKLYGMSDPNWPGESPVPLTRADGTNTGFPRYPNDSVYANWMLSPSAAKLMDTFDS
Sequence of Proto-oncogene tyrosine-protein kinase Src (Homo sapiens) (P12931 2-536 limits assumed): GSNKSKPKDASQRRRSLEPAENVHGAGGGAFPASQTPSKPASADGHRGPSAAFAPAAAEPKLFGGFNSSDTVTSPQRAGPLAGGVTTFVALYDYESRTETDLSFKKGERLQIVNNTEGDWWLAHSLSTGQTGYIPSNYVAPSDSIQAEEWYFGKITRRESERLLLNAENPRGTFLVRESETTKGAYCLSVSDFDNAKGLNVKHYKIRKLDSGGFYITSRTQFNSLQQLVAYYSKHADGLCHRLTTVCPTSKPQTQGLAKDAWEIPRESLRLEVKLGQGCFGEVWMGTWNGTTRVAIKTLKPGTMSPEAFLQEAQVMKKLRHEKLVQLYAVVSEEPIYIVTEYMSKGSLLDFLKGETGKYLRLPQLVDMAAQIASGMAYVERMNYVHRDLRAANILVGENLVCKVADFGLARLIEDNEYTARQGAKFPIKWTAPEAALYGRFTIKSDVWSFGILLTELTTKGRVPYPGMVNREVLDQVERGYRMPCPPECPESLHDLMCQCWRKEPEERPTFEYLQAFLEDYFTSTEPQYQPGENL
Sequence of Macrophage-stimulating protein receptor (Homo sapiens) (Q04912 25-304 limits assumed): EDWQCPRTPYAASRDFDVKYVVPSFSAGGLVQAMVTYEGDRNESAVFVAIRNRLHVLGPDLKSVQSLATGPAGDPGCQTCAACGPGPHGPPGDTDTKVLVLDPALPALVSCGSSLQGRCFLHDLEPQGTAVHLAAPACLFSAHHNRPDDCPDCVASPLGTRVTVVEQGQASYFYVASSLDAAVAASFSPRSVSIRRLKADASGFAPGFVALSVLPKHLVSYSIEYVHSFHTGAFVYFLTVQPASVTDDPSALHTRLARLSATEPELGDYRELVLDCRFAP
Sequence of Macrophage-stimulating protein receptor (Homo sapiens) (Q04912 310-1400 limits assumed): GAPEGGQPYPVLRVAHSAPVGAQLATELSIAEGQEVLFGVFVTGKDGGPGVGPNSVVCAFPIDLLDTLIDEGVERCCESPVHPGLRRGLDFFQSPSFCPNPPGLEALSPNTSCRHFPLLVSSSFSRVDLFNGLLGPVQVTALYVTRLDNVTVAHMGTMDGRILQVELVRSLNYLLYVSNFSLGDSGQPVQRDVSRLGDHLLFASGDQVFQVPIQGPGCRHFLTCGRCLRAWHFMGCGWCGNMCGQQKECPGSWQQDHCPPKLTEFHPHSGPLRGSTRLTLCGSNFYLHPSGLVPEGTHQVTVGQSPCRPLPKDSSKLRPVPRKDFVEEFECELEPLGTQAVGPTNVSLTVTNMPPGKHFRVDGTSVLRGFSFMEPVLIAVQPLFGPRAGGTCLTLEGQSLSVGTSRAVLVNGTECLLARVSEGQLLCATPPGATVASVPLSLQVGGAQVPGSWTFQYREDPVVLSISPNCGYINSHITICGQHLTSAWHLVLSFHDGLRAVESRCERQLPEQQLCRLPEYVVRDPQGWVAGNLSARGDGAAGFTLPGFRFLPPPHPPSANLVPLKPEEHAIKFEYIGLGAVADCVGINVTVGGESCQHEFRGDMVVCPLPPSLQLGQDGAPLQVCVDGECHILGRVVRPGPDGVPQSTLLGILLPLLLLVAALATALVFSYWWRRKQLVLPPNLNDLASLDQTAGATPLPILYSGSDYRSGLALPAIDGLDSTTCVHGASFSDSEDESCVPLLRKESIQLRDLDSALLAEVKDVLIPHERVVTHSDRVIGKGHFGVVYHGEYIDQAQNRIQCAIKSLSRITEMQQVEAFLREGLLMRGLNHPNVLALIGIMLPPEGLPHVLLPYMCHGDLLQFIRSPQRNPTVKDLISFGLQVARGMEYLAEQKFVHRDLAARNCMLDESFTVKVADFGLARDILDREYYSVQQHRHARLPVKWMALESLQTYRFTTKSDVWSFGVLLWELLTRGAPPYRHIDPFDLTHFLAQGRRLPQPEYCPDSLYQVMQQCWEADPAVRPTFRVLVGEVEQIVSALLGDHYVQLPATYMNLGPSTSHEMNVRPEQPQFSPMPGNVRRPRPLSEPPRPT
Sequence of Tyrosine-protein kinase Srms (Homo sapiens) (Q9H3Y6 whole entry): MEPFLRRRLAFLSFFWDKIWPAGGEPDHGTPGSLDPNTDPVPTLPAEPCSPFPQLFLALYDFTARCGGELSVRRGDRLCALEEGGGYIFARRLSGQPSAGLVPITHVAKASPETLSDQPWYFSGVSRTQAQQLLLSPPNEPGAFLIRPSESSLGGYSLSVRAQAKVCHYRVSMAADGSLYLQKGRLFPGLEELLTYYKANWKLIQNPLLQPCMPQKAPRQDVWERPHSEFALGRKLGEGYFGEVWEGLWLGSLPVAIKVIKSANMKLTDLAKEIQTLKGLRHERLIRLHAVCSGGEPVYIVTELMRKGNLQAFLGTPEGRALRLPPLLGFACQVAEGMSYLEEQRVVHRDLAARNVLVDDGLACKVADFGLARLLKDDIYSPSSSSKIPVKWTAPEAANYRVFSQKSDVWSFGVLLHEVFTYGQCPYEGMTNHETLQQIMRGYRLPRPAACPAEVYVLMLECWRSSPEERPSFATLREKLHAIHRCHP

| SMILES | inhibition [1] | inhibition [2] | inhibition [3] | inhibition [4] | inhibition [5] | inhibition [6] | inhibition [7] | inhibition [8] | inhibition [9] | inhibition [10] | inhibition [11] | inhibition [12] | inhibition [13] | inhibition [14] | inhibition [15] | inhibition [16] | inhibition [17] | inhibition [18] | inhibition [19] | inhibition [20] |
| --- | --- | --- | --- | --- | --- | --- | --- | --- | --- | --- | --- | --- | --- | --- | --- | --- | --- | --- | --- | --- |
| CN(C)C(=O)O[C@H]1CN[C@H](C#Cc2cc3ncnc(Nc4ccc(OCc5cccc(F)c5)c(Cl)c4)c3s2)C1 | 6.43% | 1.37% | 1.4% | 6.18% | 3.98% | 4.97% | 19.5% | 3.2% | 4.12% | 3.68% | 9.1% | 1.31% | 5.82% | 4.25% | 4.65% | 3.86% | 6.56% | 0.59% | 0.93% | -7.75% |
| COc1ccc(-c2nn3ncccc3c2-c2ccnc(Nc3cccc(C(F)(F)F)c3)n2)cc1 | 5.95% | 1.12% | 2.91% | 6.13% | 6.4% | 2.63% |  | 2.06% | 3.74% | 3.38% | 6.6% | 0.53% | -3.48% | 2.58% | 4.13% | 6.2% | 10% | -1.6% | 1.75% | -1.06% |
| NS(=O)(=O)c1cccc(-c2cc3ccncc3cc2OCc2ccccc2)c1 | 11.8% | 3.66% | 1.68% |  |  | 6.15% | 14.3% | 6.02% | 14.3% | 12.6% | 18% | 3.72% | -2.44% | 10.8% | 17.1% | 5.87% | 11.2% | -1.16% | -2.93% | -6.65% |
| COC(=O)c1cncc(/C=C/c2c(C)cc(O)cc2C)c1 | 36.7% | 2.26% | 6.54% | 9.3% | 10.1% | 2.45% | 5.3% | 2.74% | 7.8% | 0.65% | 15.2% | -3.36% | 7.09% |  | 6.7% | 11.8% | 38.2% | 0.39% | 12.7% | -5.74% |
| O=C1Nc2ccc(-c3cccnc3)cc2C1=Cc1cc(Br)c(O)c(Br)c1 |  | 1.84% | 5.49% | 9.77% | 9.16% | -0.83% | 7.95% | 2.79% | 16.2% | 8.02% | 1.19% | -1.31% | 8.32% | 8.46% | 18.3% | 2.96% | 12.1% | 12.3% | 57.9% | -3.33% |
| CC(C)c1ccc(Nc2nccc(-c3cnn4ncccc34)n2)cc1 | 40.8% | 0.49% | 1.12% | 12% | 45.8% | 6.8% | 14.4% | 4.06% | 10.1% | 5.09% | 13.4% | 1.98% | 16.8% | 19.2% | 62.4% | 1.55% | 13.4% | 1.68% | 3.15% | -6.64% |
| Cc1cc(Cl)cc2c1NC(=O)C2=NNc1ccc(S(N)(=O)=O)cc1 | 6.52% | 1.54% | 3.32% |  |  | 2.45% | -0.28% | 3.83% | 7.51% | -0.41% | 11% | 0.92% | 0.34% | 2.22% | 3.14% | 5.04% | 5.85% | -1.17% | -2.07% | -4.26% |
| Cc1ccc2c(-c3ccnc(Nc4ccc5c(c4)OCCO5)n3)c(-c3ccc(C(F)(F)F)cc3)nn2n1 | 4.63% | -1.35% | -0.65% | -0.75% | 2.42% | -1.02% | 3.09% | 0.74% | 1.64% | 1.62% | 5.72% | -0.07% | 4.33% | 1.22% | 2.46% | 1.69% | 5.52% | -0.03% | 0.07% | -0.8% |
| CCOc1nccc2c1nc(-c1nonc1N)n2CC | 20.2% | 1.66% | -0.64% | 5.11% | 7.29% | 5.47% | 12.3% | 8.5% | 20.2% | 9.76% | 28.7% | 10% | 5.31% | 5.15% | 11.8% |  | 5.71% | 3.59% | 5.69% | 1.77% |
